According to PubChem BioAssay AID1159580 (chemical genetic matrix, 2015):
The campaign covered roughly 5,500 compounds. About 2,000 (36%) were called active. Not shown: some 18% with an inconclusive outcome. Some of the results follow. Values without a mark were called inactive. Rule as the data show it: active = normalized growth mostly below about 0.91 (no sharp cut-off); inconclusive = no clear call, values can overlap the other calls; inactive = mostly above about 0.92.

Assay: chemical genetic growth profiling, strain panel (AID 1159580);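 also: tested at 20 µM; growth read once vehicle control cultures reached saturation at 30 °C; 1 = growth at the plate median or of vehicle wells; lower values mean less growth of the strain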
Conditions: growth OD

O=C1c2ccccc2C(=O)c2ccccc21
normalized growth (S. cerevisiae deletion strains, locus YJR075W, strain HOC1, active compounds read low): 0.956
normalized growth (S. cerevisiae deletion strains, locus YKL009W, strain mrt4, active compounds read low): 0.933
normalized growth (S. cerevisiae deletion strains, locus YKL068W, active compounds read low): 0.986
normalized growth (S. cerevisiae deletion strains, locus YKL085W, strain MDH1 (second series), active compounds read low): 0.97
normalized growth (S. cerevisiae deletion strains, locus YKL085W, strain MDH1, active compounds read low): 0.97
normalized growth (S. cerevisiae deletion strains, locus YKL160W, strain elf1, active compounds read low): 0.986
normalized growth (S. cerevisiae deletion strains, locus YKL190W, strain CNB1, active compounds read low): 0.98
normalized growth (S. cerevisiae deletion strains, locus YKR001C, strain vps1, active compounds read low): 0.972
normalized growth (S. cerevisiae deletion strains, locus YKR026C, strain gcn3, active compounds read low): 1
normalized growth (S. cerevisiae deletion strains, locus YKR091W, strain srl3, active compounds read low): 1
normalized growth (S. cerevisiae deletion strains, locus YLL001W, strain dnm1, active compounds read low): 1.01
normalized growth (S. cerevisiae deletion strains, locus YLL026W, active compounds read low): 0.993
normalized growth (S. cerevisiae deletion strains, locus YLL041C, strain sdh2, active compounds read low): 0.993
normalized growth (S. cerevisiae deletion strains, locus YLR027C, strain aat2, active compounds read low): 0.999
normalized growth (S. cerevisiae deletion strains, locus YLR039C, strain RIC1, active compounds read low): 0.765
normalized growth (S. cerevisiae deletion strains, locus YLR058C, strain SHM2, active compounds read low): 0.988
normalized growth (S. cerevisiae deletion strains, locus YLR102C, strain apc9, active compounds read low): 0.989
normalized growth (S. cerevisiae deletion strains, locus YLR113W, strain HOG1, active compounds read low): 1.1
normalized growth (S. cerevisiae deletion strains, locus YLR221C, strain rsa3, active compounds read low): 0.969
normalized growth (S. cerevisiae deletion strains, locus YLR258W, strain gsy2, active compounds read low): 0.993
normalized growth (S. cerevisiae deletion strains, locus YLR262C, strain YPT6 (second series), active compounds read low): 0.96
normalized growth (S. cerevisiae deletion strains, locus YLR262C, strain YPT6, active compounds read low): 0.71
normalized growth (S. cerevisiae deletion strains, locus YLR268W, strain sec22, active compounds read low): 0.974
normalized growth (S. cerevisiae deletion strains, locus YLR320W, strain mms22, active compounds read low): 0.903
normalized growth (S. cerevisiae deletion strains, locus YLR330W, strain CHS5, active compounds read low): 0.993
normalized growth (S. cerevisiae deletion strains, locus YLR342W, strain FKS1 (second series), active compounds read low): 0.938
normalized growth (S. cerevisiae deletion strains, locus YLR342W, strain FKS1, active compounds read low): 1.01
normalized growth (S. cerevisiae deletion strains, locus YLR357W, strain rsc2, active compounds read low): 0.976
normalized growth (S. cerevisiae deletion strains, locus YLR370C, strain arc18, active compounds read low): 0.994
normalized growth (S. cerevisiae deletion strains, locus YLR371W, strain rom2, active compounds read low): 0.975
normalized growth (S. cerevisiae deletion strains, locus YLR384C, strain iki3, active compounds read low): 0.994
normalized growth (S. cerevisiae deletion strains, locus YLR418C, strain cdc73, active compounds read low): 1.01
normalized growth (S. cerevisiae deletion strains, locus YML016C, strain PPZ1, active compounds read low): 0.992
normalized growth (S. cerevisiae deletion strains, locus YML032C, strain rad52, active compounds read low): 0.976
normalized growth (S. cerevisiae deletion strains, locus YML120C, strain ndi1, active compounds read low): 1.01
normalized growth (S. cerevisiae deletion strains, locus YML124C, strain tub3, active compounds read low): 0.989
normalized growth (S. cerevisiae deletion strains, locus YMR058W, strain fet3, active compounds read low): 0.948
normalized growth (S. cerevisiae deletion strains, locus YMR078C, strain ctf18, active compounds read low): 0.995
normalized growth (S. cerevisiae deletion strains, locus YMR125W, strain sto1, active compounds read low): 1.08
normalized growth (S. cerevisiae deletion strains, locus YMR129W, active compounds read low): 0.996
normalized growth (S. cerevisiae deletion strains, locus YMR205C, strain PFK2, active compounds read low): 1.03
normalized growth (S. cerevisiae deletion strains, locus YMR223W, strain ubp8, active compounds read low): 0.963
normalized growth (S. cerevisiae deletion strains, locus YMR231W, strain pep5, active compounds read low): 0.998
normalized growth (S. cerevisiae deletion strains, locus YMR263W, strain SAP30, active compounds read low): 0.97
normalized growth (S. cerevisiae deletion strains, locus YMR307W, strain GAS1, active compounds read low): 0.804
normalized growth (S. cerevisiae deletion strains, locus YNL067W, strain RPL9B, active compounds read low): 0.964
normalized growth (S. cerevisiae deletion strains, locus YNL071W, strain lat1, active compounds read low): 0.955
normalized growth (S. cerevisiae deletion strains, locus YNL128W, strain TEP1, active compounds read low): 0.946
normalized growth (S. cerevisiae deletion strains, locus YNL153C, strain GIM3, active compounds read low): 1
normalized growth (S. cerevisiae deletion strains, locus YNL183C, strain NPR1, active compounds read low): 0.961
normalized growth (S. cerevisiae deletion strains, locus YNL209W, strain ssb2, active compounds read low): 0.978
normalized growth (S. cerevisiae deletion strains, locus YNL233W, strain BNI4, active compounds read low): 0.995
normalized growth (S. cerevisiae deletion strains, locus YNL248C, strain rpa49, active compounds read low): 0.837 (active)
normalized growth (S. cerevisiae deletion strains, locus YNL250W, strain rad50, active compounds read low): 0.974
normalized growth (S. cerevisiae deletion strains, locus YNL271C, strain bni1, active compounds read low): 0.978
normalized growth (S. cerevisiae deletion strains, locus YNL298W, strain CLA4, active compounds read low): 0.975
normalized growth (S. cerevisiae deletion strains, locus YNL307C, strain MCK1, active compounds read low): 0.971
normalized growth (S. cerevisiae deletion strains, locus YNL322C, strain KRE1 (second series), active compounds read low): 1.03
normalized growth (S. cerevisiae deletion strains, locus YNL322C, strain KRE1, active compounds read low): 0.987
normalized growth (S. cerevisiae deletion strains, locus YNR049C, strain mso1, active compounds read low): 0.995
normalized growth (S. cerevisiae deletion strains, locus YNR052C, strain pop2, active compounds read low): 0.99
normalized growth (S. cerevisiae deletion strains, locus YOL006C, strain TOP1, active compounds read low): 0.97
normalized growth (S. cerevisiae deletion strains, locus YOL012C, strain htz1): 0.796
normalized growth (S. cerevisiae deletion strains, locus YOL147C, strain pex11, active compounds read low): 1.01
normalized growth (S. cerevisiae deletion strains, locus YOR001W, strain rrp6, active compounds read low): 0.991
normalized growth (S. cerevisiae deletion strains, locus YOR061W, strain CKA2, active compounds read low): 0.988
normalized growth (S. cerevisiae deletion strains, locus YOR069W, strain VPS5, active compounds read low): 1.01
normalized growth (S. cerevisiae deletion strains, locus YOR070C, strain gyp1, active compounds read low): 0.996
normalized growth (S. cerevisiae deletion strains, locus YOR080W, strain dia2, active compounds read low): 1.01
normalized growth (S. cerevisiae deletion strains, locus YOR083W, strain WHI5, active compounds read low): 0.963
normalized growth (S. cerevisiae deletion strains, locus YOR106W, strain vam3, active compounds read low): 0.945
normalized growth (S. cerevisiae deletion strains, locus YOR136W, strain idh2, active compounds read low): 0.985
normalized growth (S. cerevisiae deletion strains, locus YOR144C, strain elg1, active compounds read low): 0.992
normalized growth (S. cerevisiae deletion strains, locus YOR184W, strain ser1, active compounds read low): 0.942
normalized growth (S. cerevisiae deletion strains, locus YOR231W, strain MKK1, active compounds read low): 1.02
normalized growth (S. cerevisiae deletion strains, locus YOR265W, strain rbl2, active compounds read low): 0.993
normalized growth (S. cerevisiae deletion strains, locus YOR270C, strain vph1, active compounds read low): 0.804
normalized growth (S. cerevisiae deletion strains, locus YOR290C, strain snf2, active compounds read low): 0.973
normalized growth (S. cerevisiae deletion strains, locus YOR316C, strain cot1, active compounds read low): 0.996
normalized growth (S. cerevisiae deletion strains, locus YPL051W, strain arl3, active compounds read low): 0.926
normalized growth (S. cerevisiae deletion strains, locus YPL055C, strain LGE1, active compounds read low): 0.9
normalized growth (S. cerevisiae deletion strains, locus YPL078C, strain atp4, active compounds read low): 0.96
normalized growth (S. cerevisiae deletion strains, locus YPL106C, strain sse1, active compounds read low): 0.954
normalized growth (S. cerevisiae deletion strains, locus YPL240C, strain hsp82, active compounds read low): 0.995
normalized growth (S. cerevisiae deletion strains, locus YPL241C, strain CIN2, active compounds read low): 0.953
normalized growth (S. cerevisiae deletion strains, locus YPL256C, strain CLN2, active compounds read low): 1.08
normalized growth (S. cerevisiae deletion strains, locus YPR119W, strain clb2, active compounds read low): 0.996
normalized growth (S. cerevisiae deletion strains, locus YPR141C, strain kar3, active compounds read low): 0.99
normalized growth (S. cerevisiae deletion strains, locus YPR163C, strain tif3, active compounds read low): 0.996
normalized growth (S. cerevisiae deletion strains, locus YPR167C, strain met16, active compounds read low): 1
normalized growth (S. cerevisiae deletion strains, strain wtn01, active compounds read low): 0.988
normalized growth (S. cerevisiae strains, strain wild type, active compounds read low): 0.995
